Results taken from article PMC11006913.
Numbering of substitutions follows the chain as printed.

Key:
Experiment in all cases: PBM; 200 nM protein, PBS
Settings in all cases: dsDNA, one strand shown
[1] = biological target: HOXB4 (Homo sapiens, UniProt P17483 148-234)
[2] = biological target: T1, VENTX (Homo sapiens, UniProt O95231 78-163, R121Q)
T1 sequence: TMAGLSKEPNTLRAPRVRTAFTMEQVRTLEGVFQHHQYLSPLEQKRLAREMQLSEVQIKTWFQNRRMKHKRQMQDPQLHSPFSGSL

[3] = biological target: HOXA4 (Homo sapiens, UniProt Q00056 201-287, W262R)
[4] = biological target: ALX4 (Homo sapiens, UniProt Q9H161 200-286)
[5] = biological target: PRRX1 (Homo sapiens, UniProt P54821 80-166, F113S)
[6] = biological target: T2, VENTX (Homo sapiens, UniProt O95231 78-163, Y115F)
T2 sequence: T1 sequence with Y38F, Q44R

[7] = biological target: HOXB6 (Homo sapiens, UniProt P17509 132-218, K202E)
[8] = biological target: HOXA2 (Homo sapiens, UniProt O43364 129-215, R185T)
[9] = biological target: HOXA4 (Homo sapiens, UniProt Q00056 201-287, R217L)
[10] = biological target: HOXB4 (Homo sapiens, UniProt P17483 148-234, V174I)
[11] = biological target: T3, PAX4 (Homo sapiens, UniProt O43316 9-242, R200Q)
T3 sequence: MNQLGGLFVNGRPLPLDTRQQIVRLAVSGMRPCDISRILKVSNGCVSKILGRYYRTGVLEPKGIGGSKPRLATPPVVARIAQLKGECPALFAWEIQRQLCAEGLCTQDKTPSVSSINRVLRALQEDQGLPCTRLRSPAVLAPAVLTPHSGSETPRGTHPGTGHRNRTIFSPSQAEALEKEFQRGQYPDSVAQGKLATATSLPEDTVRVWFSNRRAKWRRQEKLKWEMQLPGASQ

[12] = biological target: HOXA2 (Homo sapiens, UniProt O43364 129-215, R185K)
[13] = biological target: HOXA4 (Homo sapiens, UniProt Q00056 201-287)
[14] = biological target: MSX2 (Homo sapiens, UniProt P35548 130-214)
[15] = biological target: MSX2 (Homo sapiens, UniProt P35548 130-214, F161Y)
[16] = biological target: VAX1 (Homo sapiens, UniProt Q5SQQ9 86-172, T142I)
[17] = biological target: HOXA4 (Homo sapiens, UniProt Q00056 201-287, W262F)
[18] = biological target: PRRX1 (Homo sapiens, UniProt P54821 80-166)
[19] = biological target: VAX1 (Homo sapiens, UniProt Q5SQQ9 86-172, K157R)
[20] = biological target: HOXB6 (Homo sapiens, UniProt P17509 132-218)
HOXB6 (Homo sapiens, UniProt P17509 132-218), sequence (P17509 132-218): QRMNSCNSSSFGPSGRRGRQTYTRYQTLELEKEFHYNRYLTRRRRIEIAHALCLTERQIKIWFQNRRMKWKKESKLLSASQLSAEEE

MSX2 (Homo sapiens, UniProt P35548 130-214), sequence (P35548 130-214): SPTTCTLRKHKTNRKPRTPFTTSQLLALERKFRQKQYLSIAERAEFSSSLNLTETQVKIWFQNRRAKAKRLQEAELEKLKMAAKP
HOXB6 (Homo sapiens, UniProt P17509 132-218, K202E), sequence (P17509 132-218 K202E): as the sequence (P17509 132-218) above, with K71E counted along it
HOXA4 (Homo sapiens, UniProt Q00056 201-287, R217L), sequence (Q00056 201-287 R217L): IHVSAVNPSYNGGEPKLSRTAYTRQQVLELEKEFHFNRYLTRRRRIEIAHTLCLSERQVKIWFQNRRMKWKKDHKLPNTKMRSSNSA
HOXA2 (Homo sapiens, UniProt O43364 129-215, R185T), sequence (O43364 129-215 R185T): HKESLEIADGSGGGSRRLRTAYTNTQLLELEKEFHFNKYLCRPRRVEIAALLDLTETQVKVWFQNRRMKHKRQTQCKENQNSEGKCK
VAX1 (Homo sapiens, UniProt Q5SQQ9 86-172, T142I), sequence (Q5SQQ9 86-172 T142I): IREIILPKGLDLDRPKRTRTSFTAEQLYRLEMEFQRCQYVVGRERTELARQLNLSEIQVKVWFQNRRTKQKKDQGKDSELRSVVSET
PRRX1 (Homo sapiens, UniProt P54821 80-166), sequence (P54821 80-166): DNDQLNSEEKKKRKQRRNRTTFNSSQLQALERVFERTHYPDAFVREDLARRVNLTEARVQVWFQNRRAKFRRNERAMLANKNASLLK
HOXA4 (Homo sapiens, UniProt Q00056 201-287), sequence (Q00056 201-287): as the sequence (Q00056 201-287 R217L) above, with L17R counted along it
HOXB4 (Homo sapiens, UniProt P17483 148-234, V174I), sequence (P17483 148-234 V174I): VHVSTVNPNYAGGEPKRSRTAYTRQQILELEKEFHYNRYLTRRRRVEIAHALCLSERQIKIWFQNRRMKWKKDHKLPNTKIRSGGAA
PRRX1 (Homo sapiens, UniProt P54821 80-166, F113S), sequence (P54821 80-166 F113S): as the sequence (P54821 80-166) above, with F34S counted along it
ALX4, sequence (Q9H161 200-286): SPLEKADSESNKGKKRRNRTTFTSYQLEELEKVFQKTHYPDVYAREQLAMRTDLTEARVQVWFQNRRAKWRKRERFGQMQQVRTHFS
HOXA4 (Homo sapiens, UniProt Q00056 201-287, W262F), sequence (Q00056 201-287 W262F): as the sequence (Q00056 201-287 R217L) above, with L17R, W62F counted along it
MSX2 (Homo sapiens, UniProt P35548 130-214, F161Y), sequence (P35548 130-214 F161Y): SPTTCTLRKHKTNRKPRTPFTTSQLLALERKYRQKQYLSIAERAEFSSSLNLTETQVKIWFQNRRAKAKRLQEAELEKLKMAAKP
HOXA4 (Homo sapiens, UniProt Q00056 201-287, W262R), sequence (Q00056 201-287 W262R): as the sequence (Q00056 201-287 R217L) above, with L17R, W62R counted along it
HOXB4 (Homo sapiens, UniProt P17483 148-234), sequence (P17483 148-234): as the sequence (P17483 148-234 V174I) above, with I27V counted along it
VAX1 (Homo sapiens, UniProt Q5SQQ9 86-172, K157R), sequence (Q5SQQ9 86-172 K157R): as the sequence (Q5SQQ9 86-172 T142I) above, with I57T, K72R counted along it
HOXA2 (Homo sapiens, UniProt O43364 129-215, R185K), sequence (O43364 129-215 R185K): as the sequence (O43364 129-215 R185T) above, with T57K counted along it

Row | Sequence | binding signal [1] | binding signal [2] | binding signal [3] | binding signal [4] | binding signal [5] | binding signal [6] | binding signal [7] | binding signal [8] | binding signal [9] | binding signal [10] | binding signal [11] | binding signal [12] | binding signal [13] | binding signal [14] | binding signal [15] | binding signal [16] | binding signal [17] | binding signal [18] | binding signal [19] | binding signal [20]
1 | ACTAATTA | 13.5 upbm affinity estimate (log intensity, higher = more binding, comparable within an allelic series) | 12.8 upbm affinity estimate (log intensity, higher = more binding, comparable within an allelic series) | 10.9 upbm affinity estimate (log intensity, higher = more binding, comparable within an allelic series) | 14.4 upbm affinity estimate (log intensity, higher = more binding, comparable within an allelic series) | 12 upbm affinity estimate (log intensity, higher = more binding, comparable within an allelic series) | 12.6 upbm affinity estimate (log intensity, higher = more binding, comparable within an allelic series) | 10.2 upbm affinity estimate (log intensity, higher = more binding, comparable within an allelic series) | 14 upbm affinity estimate (log intensity, higher = more binding, comparable within an allelic series) | 12.9 upbm affinity estimate (log intensity, higher = more binding, comparable within an allelic series) | 14.2 upbm affinity estimate (log intensity, higher = more binding, comparable within an allelic series) | 12.7 upbm affinity estimate (log intensity, higher = more binding, comparable within an allelic series) | 13.8 upbm affinity estimate (log intensity, higher = more binding, comparable within an allelic series) | 14.2 upbm affinity estimate (log intensity, higher = more binding, comparable within an allelic series) | 14.1 upbm affinity estimate (log intensity, higher = more binding, comparable within an allelic series) | 13.8 upbm affinity estimate (log intensity, higher = more binding, comparable within an allelic series) | 14.1 upbm affinity estimate (log intensity, higher = more binding, comparable within an allelic series) | 12.8 upbm affinity estimate (log intensity, higher = more binding, comparable within an allelic series) | 13.7 upbm affinity estimate (log intensity, higher = more binding, comparable within an allelic series) | 14.2 upbm affinity estimate (log intensity, higher = more binding, comparable within an allelic series) | 12.4 upbm affinity estimate (log intensity, higher = more binding, comparable within an allelic series)
2 | ACCAATTA | – | 12.2 upbm affinity estimate (log intensity, higher = more binding, comparable within an allelic series) | – | 14.2 upbm affinity estimate (log intensity, higher = more binding, comparable within an allelic series) | 11.5 upbm affinity estimate (log intensity, higher = more binding, comparable within an allelic series) | 11.8 upbm affinity estimate (log intensity, higher = more binding, comparable within an allelic series) | 9.84 upbm affinity estimate (log intensity, higher = more binding, comparable within an allelic series) | 12.8 upbm affinity estimate (log intensity, higher = more binding, comparable within an allelic series) | – | 13.6 upbm affinity estimate (log intensity, higher = more binding, comparable within an allelic series) | 12.1 upbm affinity estimate (log intensity, higher = more binding, comparable within an allelic series) | 13.2 upbm affinity estimate (log intensity, higher = more binding, comparable within an allelic series) | – | 14.2 upbm affinity estimate (log intensity, higher = more binding, comparable within an allelic series) | 13.8 upbm affinity estimate (log intensity, higher = more binding, comparable within an allelic series) | 12.4 upbm affinity estimate (log intensity, higher = more binding, comparable within an allelic series) | – | 13.6 upbm affinity estimate (log intensity, higher = more binding, comparable within an allelic series) | 12.7 upbm affinity estimate (log intensity, higher = more binding, comparable within an allelic series) | 11.7 upbm affinity estimate (log intensity, higher = more binding, comparable within an allelic series)
3 | CCCCGGCG | – | – | 9.68 upbm affinity estimate (log intensity, higher = more binding, comparable within an allelic series) | – | – | – | 9.01 upbm affinity estimate (log intensity, higher = more binding, comparable within an allelic series) | – | 9.73 upbm affinity estimate (log intensity, higher = more binding, comparable within an allelic series) | – | – | – | 9.89 upbm affinity estimate (log intensity, higher = more binding, comparable within an allelic series) | – | – | – | 9.94 upbm affinity estimate (log intensity, higher = more binding, comparable within an allelic series) | – | – | 9 upbm affinity estimate (log intensity, higher = more binding, comparable within an allelic series)
4 | TATTAGAA | 10.9 upbm affinity estimate (log intensity, higher = more binding, comparable within an allelic series) | – | – | – | – | – | – | – | – | 11 upbm affinity estimate (log intensity, higher = more binding, comparable within an allelic series) | 11 upbm affinity estimate (log intensity, higher = more binding, comparable within an allelic series) | – | – | – | – | – | – | – | – | –
5 | ACTAATTG | 13.1 upbm affinity estimate (log intensity, higher = more binding, comparable within an allelic series) | 12.3 upbm affinity estimate (log intensity, higher = more binding, comparable within an allelic series) | 10.5 upbm affinity estimate (log intensity, higher = more binding, comparable within an allelic series) | 13.9 upbm affinity estimate (log intensity, higher = more binding, comparable within an allelic series) | 11.2 upbm affinity estimate (log intensity, higher = more binding, comparable within an allelic series) | 11.9 upbm affinity estimate (log intensity, higher = more binding, comparable within an allelic series) | – | 13.2 upbm affinity estimate (log intensity, higher = more binding, comparable within an allelic series) | 11.8 upbm affinity estimate (log intensity, higher = more binding, comparable within an allelic series) | 13.8 upbm affinity estimate (log intensity, higher = more binding, comparable within an allelic series) | 12 upbm affinity estimate (log intensity, higher = more binding, comparable within an allelic series) | 13.3 upbm affinity estimate (log intensity, higher = more binding, comparable within an allelic series) | 13.7 upbm affinity estimate (log intensity, higher = more binding, comparable within an allelic series) | 14 upbm affinity estimate (log intensity, higher = more binding, comparable within an allelic series) | 13.7 upbm affinity estimate (log intensity, higher = more binding, comparable within an allelic series) | 13 upbm affinity estimate (log intensity, higher = more binding, comparable within an allelic series) | 11.4 upbm affinity estimate (log intensity, higher = more binding, comparable within an allelic series) | 13.3 upbm affinity estimate (log intensity, higher = more binding, comparable within an allelic series) | 13.3 upbm affinity estimate (log intensity, higher = more binding, comparable within an allelic series) | –
6 | ATAATTAG | 13.6 upbm affinity estimate (log intensity, higher = more binding, comparable within an allelic series) | 12.4 upbm affinity estimate (log intensity, higher = more binding, comparable within an allelic series) | 10.9 upbm affinity estimate (log intensity, higher = more binding, comparable within an allelic series) | 14.4 upbm affinity estimate (log intensity, higher = more binding, comparable within an allelic series) | 11.9 upbm affinity estimate (log intensity, higher = more binding, comparable within an allelic series) | 12.3 upbm affinity estimate (log intensity, higher = more binding, comparable within an allelic series) | 10.1 upbm affinity estimate (log intensity, higher = more binding, comparable within an allelic series) | 13.9 upbm affinity estimate (log intensity, higher = more binding, comparable within an allelic series) | 12.7 upbm affinity estimate (log intensity, higher = more binding, comparable within an allelic series) | 14.3 upbm affinity estimate (log intensity, higher = more binding, comparable within an allelic series) | 12.6 upbm affinity estimate (log intensity, higher = more binding, comparable within an allelic series) | 13.8 upbm affinity estimate (log intensity, higher = more binding, comparable within an allelic series) | 14.2 upbm affinity estimate (log intensity, higher = more binding, comparable within an allelic series) | 14.1 upbm affinity estimate (log intensity, higher = more binding, comparable within an allelic series) | 13.7 upbm affinity estimate (log intensity, higher = more binding, comparable within an allelic series) | 13.9 upbm affinity estimate (log intensity, higher = more binding, comparable within an allelic series) | 12.3 upbm affinity estimate (log intensity, higher = more binding, comparable within an allelic series) | 13.7 upbm affinity estimate (log intensity, higher = more binding, comparable within an allelic series) | 13.9 upbm affinity estimate (log intensity, higher = more binding, comparable within an allelic series) | 12.2 upbm affinity estimate (log intensity, higher = more binding, comparable within an allelic series)
